In PubChem BioAssay one finds z-score data, which are given here for 36 compounds.

SMILES strings stand for the structures. Activity calls are given as the source filed them.

The assay is described as follows: cell viability in Huh7 cells, primary screen, cytotoxicity control for HCV replication inhibitor project, CellTiter-Glo luminescence, basal, 48 h (AID 1143).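 Also: Huh7 hepatoma cells carrying a hepatitis C replication reporter with no stimulus; test concentration not given here.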 The settings on record: Huh7 HCV replicon, higher = more signal, called active from +8 up or from −8 down. On the technique in general: In ATP-based viability assays light output follows the ATP content of the culture.
With `C[N+](C)(C)CCCCNC(=O)[C@H]1C[C@H]2C(=O)N3CCC[C@H]3C(=O)N2[C@H]1c1ccc(O)cc1`, the z-score is -0.102 (inactive).

As to `O=S(=O)(NCCCO)c1ccc(Br)cc1`, the z-score is -1.52 (inactive).

In the case of `Cc1ccc(S(=O)(=O)N2CC(C(=O)O)=CCC2c2ccccc2)cc1` (stereo unspecified), the z-score is 0.0982 (inactive).

On to `C=CCOC(=O)[C@H]1[C@@H]2C(=O)O[C@@H](c3ccccc3)[C@@H](c3ccccc3)N2[C@@H](c2ccc(OCCOC(=O)[C@@H]3C[C@@H]4C(=O)NCC(=O)N4[C@@H]3c3ccc(O)cc3)cc2)[C@]12C(=O)Nc1ccc(I)cc12`, for which the z-score was 0.586 (inactive).

For the compound `CC(=O)NCCCC[C@@H]1NC(=O)[C@@H]2C[C@H](C(=O)NCCCCCC[N+](C)(C)C)[C@H](c3cccc(OCCO)c3)N2C1=O`, the z-score is -0.134 (inactive).

`C/C=C/[C@H](CCn1cc([C@H](O)c2ccccc2)nn1)[Si](C)(C)c1ccc(OC)cc1`: the z-score is -1 (inactive).

`CCCNC(=O)[C@@]1(C)c2ccccc2C(=O)N(Cc2cc(C(F)(F)F)cc(C(F)(F)F)c2)[C@H]1c1ccc(CO)cc1`: the z-score was -5.52 (inactive).

For the compound `C=C(CCCC)/C(=C/C[C@H](OC(C)=O)c1ccc(CO)o1)c1cc(C(=O)OC)ccc1OC`, the z-score is -3.43 (inactive).

As for `C=CCCN(CC#C[C@H]1Oc2ccccc2S(=O)(=O)N2CCC[C@@H]12)S(=O)(=O)c1ccc(C)cc1`, the z-score is -1.57 (inactive).

For the compound `CN1C(=O)C2C=CC(C(O)C(c3ccccc3)c3ccccc3)N(Nc3ccccc3)C2C1=O` (stereo unspecified), the z-score is -1.91 (inactive).

For the compound `O=C1OCCC/C=C\[C@H]2OC34C=CCN(CCN5CCOCC5)C(=O)[C@H]3N(CCO)C(=O)[C@@H]4C12` (stereo partly specified), the z-score was 0.364 (inactive).

Take `COCCOC(=O)N1C(=O)[C@@]2(c3cc(C#CC4(O)CCCCCC4)ccc31)[C@H](c1ccc(O)cc1)N1[C@H](c3ccccc3)[C@H](c3ccccc3)OC(=O)[C@H]1[C@@H]2C(=O)N1CCc2cc(OC)c(OC)cc2C1`: the z-score is -2.45 (inactive).

`COCCn1c(C(=O)N2CCCC2)cc2c1C[C@H]1CN(C(=O)c3ccccc3)[C@@](Cc3ccc(OC)cc3)(C(=O)OC)[C@@H]21`: the z-score was -1.54 (inactive).

On to `Cc1cc(C)c(C(O)C2C=CC3C(=O)NC(=O)C3N2Nc2ccccn2)c(C)c1` (stereo unspecified), for which the z-score was 0.882 (inactive).

As to `CC(c1ccccc1)C(O)C1C=CC2C(=O)N(Cc3ccccc3)C(=O)C2N1n1cnnc1` (stereo unspecified), the z-score was -0.0357 (inactive).

`O=C(NCC(O)CO)[C@@]1(Cc2ccccc2)N=C(c2ccc(OCCCO)cc2)O[C@H]1c1ccccc1` (stereo partly specified): the z-score was -2.66 (inactive).

Regarding `CC(c1ccccc1)C(O)C1C=CC2C(=O)N(c3ccccc3)C(=O)C2N1Nc1ccccc1F` (stereo unspecified), the z-score is -2.63 (inactive).

In the case of `C=CC[C@@]1(C(=O)NCc2ccccc2)N=C(c2ccc(OCCCO)cc2)O[C@@H]1c1ccccc1CN=[N+]=[N-]`, the z-score is -3.66 (inactive).

Consider `C=CCN1C(=O)[C@]2(Cc3ccccc31)N=C(c1ccc(OCCCO)cc1)O[C@@H]2c1ccccc1`, for which the z-score is -3.54 (inactive).

Regarding `CCCCC(=O)N(Cc1ccccc1F)[C@@H]1CC(C(=O)NCCO)=C[C@H](Oc2c(I)cc(CO)cc2OC)[C@H]1O`, the z-score was -2.1 (inactive).

For the compound `Cc1c(NC(=O)/C(C#N)=C/C=C/c2ccccc2)c(=O)n(-c2ccccc2)n1C`, the z-score was -0.328 (inactive).

Turning to `CC(C)(C)OC(=O)CC[C@]1(C(=O)NCC(O)CO)N=C(c2ccc(OCCCO)cc2)O[C@H]1c1ccccc1CN=[N+]=[N-]` (stereo partly specified), the z-score was 0.168 (inactive).

For the compound `CCCC[C@@H]1C[C@H]1[C@@H](NC(=O)c1ccco1)c1ccccc1`, the z-score is -2.87 (inactive).

With `NC(=O)NCC#Cc1ccc2c(c1)[C@]1(C(=O)N2)[C@H](c2ccccc2OCCO)N2[C@H](c3ccccc3)[C@H](c3ccccc3)OC(=O)[C@H]2[C@@H]1C(=O)N1CCCCCCC1`, the z-score was -1.57 (inactive).

In the case of `C=C(COC)C(=O)CC[C@H](OC(=O)c1cccnc1)c1ccccc1OCCO`, the z-score was -2.22 (inactive).

On to `C=C(C(=O)CC[C@@H](OC(=O)c1cccnc1)c1ccc(CO)o1)C(C)C`, for which the z-score is 0.184 (inactive).

In the case of `O=C1O[C@H](c2ccccc2)[C@H](c2ccccc2)N2[C@H]1[C@@H](C(=O)Nc1nc3ccccc3s1)[C@]1(C(=O)Nc3ccc(C#CC4=CCCCC4)cc31)[C@H]2c1ccc(OCCO)cc1`, the z-score was -1.3 (inactive).

As for `COCCOC(=O)N1C(=O)[C@@]2(c3cc(C#Cc4ccc(OC)cc4)ccc31)[C@H](C(N)=O)[C@H]1C(=O)O[C@H](c3ccccc3)[C@H](c3ccccc3)N1[C@@H]2c1ccc(O)cc1`, the z-score was -4.24 (inactive).

On to `CN1C(=O)C2C(C1=O)C1C=C(c3ccc(CO)cc3)C2C(C2CC2)N1Cc1sc2ccccc2c1Cl` (stereo unspecified), for which the z-score is -3.96 (inactive).

Turning to `CC1CC/C=C\[C@H]2OC34C=CCN(Cn5nnc6ccccc65)C(=O)[C@H]3N(CCCO)C(=O)[C@@H]4C2C(=O)O1` (stereo partly specified), the z-score was -0.382 (inactive).

`O=P(NCC1(CC2(c3ccccc3)CO2)CC1)(c1ccccc1)c1ccccc1` (stereo unspecified): the z-score is -0.814 (inactive).

As for `CCOC(=O)C1=CC[C@@H](c2ccccc2)N(S(=O)(=O)c2ccc(C)cc2)[C@H]1c1ccc(C#N)cc1`, the z-score is -2.07 (inactive).

In the case of `COc1cc(NN2C(C(O)c3ccccc3)C=CC3C(=O)N(c4ccccc4)C(=O)C32)cc(OC)c1OC` (stereo unspecified), the z-score was -3.47 (inactive).

For `Cn1c2c(c3ccccc31)C(=O)C1NC2C=CC1(C)C(=O)OCc1ccccc1` (stereo unspecified), the z-score is -0.171 (inactive).

As to `Cc1ccc(S[C@]2(C(=O)NCCN3CCOCC3)CC(=O)N(C3CCCCC3)[C@@H]2c2ccc(CO)cc2)cc1`, the z-score was -0.0065 (inactive).

For the compound `COCCOC(=O)N1C(=O)[C@@]2(c3cc(C#CC4=CCCCC4)ccc31)[C@H](c1ccc(OCCO)cc1)N1[C@H](c3ccccc3)[C@H](c3ccccc3)OC(=O)[C@H]1[C@@H]2C(=O)Nc1nc2ccccc2s1`, the z-score is -3.52 (inactive).
